High-throughput results: PubChem, National Center for Advancing Translational Sciences (NCATS)
An excerpt weighted towards active compounds, which were near 0.33% of everything screened.
S-ASM inh – Inhibitors of Secretory Acid Sphingomyelinase (S-ASM): qHTS; Potency, µM (series often up to 57.5 µM), for the others: top-dose activity change, negative = inhibition, actives largely listed as inhibitors; actives 0.006% (n = 340,000); placental ASM, HMU-PC fluorogenic substrate, 60 min; AID 504937, 2011; note: potency is the fitted concentration of half-maximal effect
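Human placenta-derived ASM enzyme was preincubated with compound for 10 minutes at room temperature, then given fluorogenic substrate HMU-PC0 (9 uM final) for 60 minutes at 37 °C; a pH 10 stop preceded fluorescence reading at Ex 386/Em 447 nm.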
PKM2 activator – qHTS Assay for Activators of Human Muscle isoform 2 Pyruvate Kinase | Pyruvate kinase PKM (Homo sapiens), P14618 | Potency, µM (top dose mostly 57.5 µM), for the others: at the top dose activation, most hits filed as activators | purified PKM2, Kinase-Glo ATP luminescence, activation; response scale: 0% is enzyme alone, no compound | actives 0.34% (n = 260,000); note: potency is the fitted concentration of half-maximal effect; % is set by controls: 0 for no effect and ±100 for the full control effect; nearly all actives have a fitted effect of over 55% in size
Target sequence (P14618 whole entry, looked up, canonical isoform): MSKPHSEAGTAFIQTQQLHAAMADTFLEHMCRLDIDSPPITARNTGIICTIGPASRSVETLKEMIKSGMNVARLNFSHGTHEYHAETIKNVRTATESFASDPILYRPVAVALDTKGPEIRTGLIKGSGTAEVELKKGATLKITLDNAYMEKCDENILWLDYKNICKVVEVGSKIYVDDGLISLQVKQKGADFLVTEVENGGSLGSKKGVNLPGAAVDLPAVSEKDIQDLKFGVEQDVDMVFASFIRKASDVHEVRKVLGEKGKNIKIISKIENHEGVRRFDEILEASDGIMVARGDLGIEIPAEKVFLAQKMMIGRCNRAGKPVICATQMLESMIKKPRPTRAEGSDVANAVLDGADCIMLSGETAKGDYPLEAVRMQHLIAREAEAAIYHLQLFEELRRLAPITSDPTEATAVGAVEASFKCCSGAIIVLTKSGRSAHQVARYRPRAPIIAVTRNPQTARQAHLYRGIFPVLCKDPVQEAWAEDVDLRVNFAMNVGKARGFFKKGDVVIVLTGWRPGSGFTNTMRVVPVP
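Purified hPK-M2 (>95%) run at intermediate activity with 0.1 mM ADP and 0.5 mM PEP in 50 mM imidazole pH 7.2, KCl, MgCl2; 1 h room temperature. ATP formed read by Kinase-Glo luminescence; normalized to uninhibited and no-enzyme controls.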
IL2 activator – qHTS of IL-2 Activators. AID 652025, 2013. IL-2 activation reporter assay, cell-based qHTS; stimulated with anti-CD3/CD4/CD28 beads; in transgenic mouse T cells. actives 0.065% (n = 360,000). activation, % (series mostly up to about 46 µM); in the data active = activation above about 50%; inconclusive = mostly about 30% to 49%; note: 0% is about no effect
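Readout: EGFP and DsRed signals by fluorescent plate cytometry. Unstimulated transgenic mouse T cells received compound 60 min before antibody-bead stimulation, then incubated 18 h at 37 degrees C.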
Active calls of the source: *; ? = inconclusive; . = not tested or not shown. Unless noted, calls come from the whole dose curve; as a rule, active = well fitted curve in the direction sought with a large enough effect; inconclusive = small, poorly fitted or top-dose-only effect, or another doubt; inactive = no such curve, though single readings can be large; an effect the other way counts as inactive or inconclusive.

SMILES	S-ASM inh	PKM2 activator	IL2 activator
Cc1ccc(S(=O)(=O)N2CCCC2)cc1S(=O)(=O)N1CCCC1	-3.7%	-6.5%	0.2
Brc1cccc(OCCCN2CCCCCC2)c1	1.9%	-4.8%	-3.0
O=S(=O)(NCCCO)c1ccc2c(c1)Cc1cc(S(=O)(=O)NCCCO)ccc1-2	-0.5%	12.6µM*	0.8
O=C(O)CN1C(=O)COc2cc(S(=O)(=O)N3CCCC3)ccc21	3.7%	-10.0%	-1.5
Cc1nc(-c2ccc(S(=O)(=O)Nc3cccc(Cl)c3)cc2)co1	-2.2%	7.94µM*	-1.0
COc1ccc2nc(C)cc(Nc3ccc(C)cc3)c2c1	0.5%	?	-2.1
Cc1ccc(S(=O)(=O)N2CCN(C(=O)Cc3ccc4c(c3)OCCO4)CC2)cc1C	1.7%	3.16µM*	-4.0
Cc1ccc(S(=O)(=O)CC(=O)c2ccc([N+](=O)[O-])cc2)cc1	1.4%	22.4µM*	0.0
O=C(Cc1ccc2c(c1)OCCO2)N1CCN(S(=O)(=O)c2cccc(Cl)c2Cl)CC1	-0.9%	2.82µM*	0.5
CCN(CC)C1=CC2=CC(=C(C#N)C#N)CCC2CC1 (centres undefined)	-8.9%	6.1%	102.3*
COc1cc(NC(=O)c2ccccc2-c2ccccc2)cc(OC)c1OC	.	-10.3%	.
COc1ccc(CNC(=O)C(=O)NCC2CCCN2S(=O)(=O)c2ccccc2)cc1 (centres undefined)	1.3%	.	0.5
CCOC(=O)N1CCN(C(=O)CNC(=O)c2ccccc2F)CC1	0.3%	.	0.3
CNS(=O)(=O)c1ccc2c3c(cccc13)C(=O)N2C	269.4%	25.1%	-0.3
CS(=O)(=O)N1CCN(C(=O)COc2ccc3ccccc3c2)CC1	-3.1%	-0.7%	-0.2
COc1ccc(COC(=O)N/C=C/c2ccco2)cc1	-1.6%	26.6%	-0.7
COc1ccc(F)cc1C(=O)C1CCCN(Cc2ccc(Oc3ncccn3)cc2)C1 (centres undefined)	4.0%	2.3%	0.7
CCCN1C(=O)S/C(=C\c2ccc(N3CCOCC3)o2)C1=O	-8.2%	3.55µM*	1.3
Clc1ccccc1Cn1nnc2c(N3CCCC3)ncnc21	-1.7%	15.8µM*	-1.2
Cc1cc(NC(=O)CSc2nc3c(cc2C#N)CCCC3)no1	58.1%	?	-2.1
CCOC(=O)C1CCN(C(=O)CN2C(=O)C(C(C)C)Oc3ccccc32)CC1 (centres undefined)	2.1%	-7.0%	-0.1
COc1ccc(S(=O)(=O)N2CCN(Cc3ccc4c(c3)OCO4)CC2)cc1	2.1%	.	-2.2
CC1=C(C(=O)OCc2ccccc2)C(c2ccc([N+](=O)[O-])cc2)NC(=O)N1 (centres undefined)	-3.1%	-8.2%	-0.3
Cc1cc(NC(=O)/C(C#N)=C/c2ccc(-c3cccc(C(F)(F)F)c3)o2)n(-c2ccccc2)n1	-2.4%	-0.9%	0.5
O=C(O)CCCN1C(=O)/C(=C/c2ccc(-c3nc4ccccc4s3)o2)SC1=S	-9.2%	-1.7%	1.9
SMILES	S-ASM inh	PKM2 activator	IL2 activator
O=C(NCc1ccc(/C=c2\sc3n(c2=O)CCN=3)o1)C(=O)Nc1ccccc1	.	20µM*	.
COc1ccc2ccc(OCC(=O)Nc3cc(C)on3)cc2c1	-1.7%	.	-0.6
COc1ccc(NC(=O)CSc2nc(C)c3c(c2C#N)CCCC3)cc1	-3.7%	-1.2%	-1.9
COc1ccc(OCCCC(=O)OC(C)C(=O)Nc2ccc(NC(C)=O)cc2)cc1 (centres undefined)	2.0%	7.6%	0.0
CC(C)Cc1nnc(NC(=O)CCC(=O)N2CCN(C3CCCC3)CC2)s1	0.0%	.	-2.1
COc1ccc(CNC(=O)N2CCN(S(=O)(=O)c3ccc(C)cc3C)CC2)cc1	-0.6%	4.47µM*	-3.4
Cc1ccc(-c2nn(-c3ccccc3)cc2C(=O)O)o1	.	14.9%	.
Cc1ccc(-c2nnc(SCC(=O)N/N=C/c3ccccc3C(=O)O)n2-c2ccc(Cl)cc2)cc1	-0.1%	28.2µM*	-1.8
CC1CCN(S(=O)(=O)c2ccc(Cl)cc2)CC1	2.2%	-3.2%	1.0
COc1ccc2c(c1)CCc1cc(C(=O)N3CCN(c4ccc(N5CCOCC5)nn4)CC3)sc1-2	141.6%	-0.2%	-3.5
Nc1ccc(S(=O)(=O)c2ccc(N)c(N)c2)cc1	4.0%	28.2µM*	0.8
